# In PubChem BioAssay AID1259420 (Broad Institute, 2018):
# “And” between values parts separate entries of the source, which are not always exact repeats. Equal values may be shown once. Out of some 1,000 compounds screened, about 250 (25%) were called active. Inconclusive results (about 31%) are left out. These entries were drawn from the full list. Entries with a potency or affinity are not part of this list. Values without a mark were called inactive. The rule behind the calls is not given here.
# Experiment: T. gondii intracellular growth, IFN-gamma absent, dose response, cell-based (AID 1259420);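 note: host cells were HeLa; final incubation lasted 72 hours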
# Details: Toxoplasma gondii growth in host cells, no IFN-gamma
smiles,measurement,setting,value
COc1ccccc1C#Cc1ccc([C@H]2[C@@H](CO)N3CCCCN(C(=O)C4CCC4)C[C@H]23)cc1,max activity,at 19.5 µM unless noted,11% [at 0.16 µM]
CN(C)CCOCC12CCCOC1CCN(C(=O)c1cccn1C)C2 (centres undefined),max activity,at 19.5 µM unless noted,-18.9% [at 5 µM]
CC(C)COC1CC2(CCN(C(=O)c3cccn3C)CC2)C1,max activity,at 19.5 µM unless noted,9.82% [at 0.3 µM]
CC(C)C#Cc1ccc([C@@H]2[C@@H](CO)N3C(=O)CN(C(=O)NC4CCCC4)C[C@H]23)cc1,max activity,at 19.5 µM unless noted,-5.34%
COCC(=O)N1CC(=O)N2[C@H](CO)[C@H](c3ccc(C#CC4CC4)cc3)[C@@H]2C1,max activity,at 19.5 µM unless noted,-9.08% [at 5 µM]
COc1ccc(-c2ccc([C@@H]3[C@@H](CO)N4C(=O)CN(C(=O)C5CC5)C[C@@H]34)cc2)cc1,max activity,at 19.5 µM unless noted,19.5% [at 21 µM]
CN1CCCN(CC2(O)CCNC2)CC1 (centres undefined),max activity,at 19.5 µM unless noted,11.3% [at 0.08 µM]
Cc1cccc(-c2ccc([C@H]3[C@H]4CN(C(=O)c5ccc6c(c5)OCO6)CC(=O)N4[C@H]3CO)cc2)c1,max activity,at 19.5 µM unless noted,11.6%
CN1c2ccc(C3=CCCCC3)cc2[C@@H]2[C@@H](CCN2C(=O)C2CCOCC2)[C@H]1CO,max activity,at 19.5 µM unless noted,-17.2% [at 5 µM]
Cc1cccc(-c2ccc([C@@H]3[C@@H](CO)N4C(=O)CN(C(=O)c5ccc6c(c5)OCO6)C[C@H]34)cc2)c1,max activity,at 19.5 µM unless noted,-5.13% [at 0.3 µM]
COc1ccc(-c2ccc3c(c2)[C@H]2[C@H](CCN2C(=O)Nc2ccccc2OC)[C@H](CO)N3C)cc1,max activity,at 19.5 µM unless noted,-12.3% [at 0.6 µM]
N#Cc1ccc(-c2ccc3c(c2)[C@@H]2[C@@H](CCN2C(=O)C2CCCCC2)[C@@H](CO)N3)cc1,max activity,at 19.5 µM unless noted,24.3%
N#Cc1ccc(-c2ccc3c(c2)[C@H]2[C@H](CCN2C(=O)C2CCCCC2)[C@@H](CO)N3)cc1,max activity,at 19.5 µM unless noted,-26.1% [at 5 µM]
CCc1cnc(N2CCc3cc(C(=O)NCC4CC4)c(N(C)C)nc3CC2)nc1,max activity,at 19.5 µM unless noted,11.8% [at 0.6 µM]
CO[C@@H]1CCN(S(=O)(=O)N(C)C)C[C@@H]1Cc1cccc(C)c1,max activity,at 19.5 µM unless noted,-8.52% [at 10 µM]
CCCCOCCOCCOCc1cc2c(cc1CCC)OCO2,max activity,at 19.5 µM unless noted,-10.5% [at 10 µM]
Cc1nc(N2CCCC2)nc2c1CCN(C(=O)c1ccoc1C)CC2,max activity,at 19.5 µM unless noted,-19.1% [at 10 µM]
Cc1cc2nc(CN3CCCC(CCc4ccc(F)cc4F)C3)cc(=O)n2[nH]1 (centres undefined),max activity,at 19.5 µM unless noted,5.72%
O=C(Nc1ccc(F)cc1)N1CC(=O)N2[C@H](CO)[C@@H](c3ccc(-c4cccc(F)c4)cc3)[C@@H]2C1,max activity,at 19.5 µM unless noted,-6.88%
O=C(c1cnccn1)N1CC(=O)N2[C@H](CO)[C@H](c3ccc(-c4cccc(F)c4)cc3)[C@@H]2C1,max activity,at 19.5 µM unless noted,-10.6% [at 0.3 µM]
Cc1ccc(-c2ccc([C@H]3[C@H]4CN(C(=O)NC(C)C)CC(=O)N4[C@H]3CO)cc2)cc1,max activity,at 19.5 µM unless noted,-10.6% [at 0.6 µM]
O=C(c1cnccn1)N1CC(=O)N2[C@H](C1)[C@H](c1ccc(-c3cccc(F)c3)cc1)[C@@H]2CO,max activity,at 19.5 µM unless noted,-9.23% [at 0.16 µM]
C/C=C/c1ccc([C@H]2[C@@H](CO)N3C(=O)CN(C(=O)Nc4ccc(F)cc4)C[C@@H]23)cc1,max activity,at 19.5 µM unless noted,-13% [at 0.16 µM]
O=C(c1cnccn1)N1CC(=O)N2[C@H](CO)[C@H](c3ccc(-c4cccc(F)c4)cc3)[C@H]2C1,max activity,at 19.5 µM unless noted,15.4% and 19.8%
O=C(c1cnccn1)N1CC(=O)N2[C@H](C1)[C@@H](c1ccc(-c3cccc(F)c3)cc1)[C@@H]2CO,max activity,at 19.5 µM unless noted,25.6%
O=C(Nc1ccc(F)cc1)N1CC(=O)N2[C@H](CO)[C@@H](c3ccc(-c4cccc(F)c4)cc3)[C@H]2C1,max activity,at 19.5 µM unless noted,13.4%
CC1CCCCN1C(=O)c1ccnn1-c1ccc2ccc(-c3ccccc3)cn12 (centres undefined),max activity,at 19.5 µM unless noted,-6.05% [at 5 µM]
CC(=O)O[C@@H]1CC2C(C)(CC[C@H](O)C2(C)C)C2CC[C@]3(C)C(=CC(=O)O[C@H]3c3ccoc3)C21C (some centres undefined),max activity,at 19.5 µM unless noted,-5.91% [at 10 µM]
CC(C)n1cnc2c(NCC3CC3)nc(C3CCN(C(=O)c4cccc(F)c4F)CC3)cc21,max activity,at 19.5 µM unless noted,5.98% [at 1.2 µM]
Cc1ccccc1-c1ccc(C2[C@@H]3CN(Cc4cocn4)C[C@H]2N3)cc1 (some centres undefined),max activity,at 19.5 µM unless noted,20.2%
COCC1COCCC12CCN(C(=O)c1ccc(C)nc1)CC2 (centres undefined),max activity,at 19.5 µM unless noted,6.91% [at 2.6 µM]
CCCN(C/C=C/I)C1CCc2cccc(O)c2C1 (centres undefined),max activity,at 19.5 µM unless noted,15.1%
CC(C)NC(=O)N1CC(=O)N2[C@@H](CO)[C@H](c3ccc(/C=C/c4ccccc4)cc3)[C@@H]2C1,max activity,at 19.5 µM unless noted,-13.4% [at 0.16 µM]
O=C(C1CCOCC1)N1CC(=O)N2[C@H](C1)[C@H](c1ccc(/C=C/c3ccccc3)cc1)[C@@H]2CO,max activity,at 19.5 µM unless noted,-15.6% [at 2.6 µM]
CC1=NN(C2CCS(=O)(=O)C2)C(=O)C1(Sc1ccccc1)Sc1ccccc1 (centres undefined),max activity,at 19.5 µM unless noted,14.4% [at 10 µM]
CC(C)C#Cc1ccc([C@@H]2[C@@H](CO)N(C(=O)c3cccc(F)c3)[C@H]2C#N)cc1,max activity,at 19.5 µM unless noted,-12.4% [at 10 µM]
CC(C)CC#Cc1ccc([C@H]2[C@@H](CO)N3C(=O)CN(C(=O)c4cccc(F)c4)C[C@@H]23)cc1,max activity,at 19.5 µM unless noted,25.4%
O=C(CC1CC1)N[C@H]1CN(C(=O)c2ccoc2)C[C@@H]2CCCO[C@H]21,max activity,at 19.5 µM unless noted,-10.1% [at 10 µM]
CCc1c(C)sc2c1CCN(Cc1nc(-c3cccc(C)c3)oc1C)C2c1ccccc1 (centres undefined),max activity,at 19.5 µM unless noted,-7.44% [at 0.08 µM]
O=C1CNC[C@@H]2[C@@H](c3ccc(C#Cc4cccnc4)cc3)[C@@H](CO)N12,max activity,at 2.6 µM,9.41%
same,max activity,at 10 µM,-13%
CC(C)(O)C#Cc1cccc(-c2n[nH]c(Cc3ccccc3)n2)c1,max activity,at 19.5 µM unless noted,21.1%
Cc1ccc(CNC2=NCCNC23CCN(S(=O)(=O)c2ccc(Cl)s2)CC3)cc1,max activity,at 19.5 µM unless noted,-6.39% [at 2.6 µM]
Cc1cccc(CNC2=NCCNC23CCN(S(=O)(=O)c2ccc4c(c2)CCCC4)CC3)c1,max activity,at 19.5 µM unless noted,-9.87%
CCc1ccc(S(=O)(=O)N2CCC3(CC2)NCCN=C3NCc2cc(F)cc(F)c2)cc1,max activity,at 19.5 µM unless noted,-11.1% [at 0.08 µM]
O=S(=O)(c1ccc2c(c1)CCCC2)N1CCC2(CC1)NCCN=C2NCc1ccc2c(c1)OCO2,max activity,at 19.5 µM unless noted,-6.04% [at 0.08 µM]
CCc1ccccc1-c1cccc(-n2cnnc2)c1,max activity,at 19.5 µM unless noted,23.8% [at 10 µM]
CCc1cc(C(=O)Nc2ccc(C)cc2-c2cc(C)[nH]n2)c2c(C)noc2n1,max activity,at 19.5 µM unless noted,-5.68% [at 5 µM]
CN(C)CCN1CCOCC2(CCCN(C(=O)c3ccc4cc[nH]c4c3)C2)C1 (centres undefined),max activity,at 19.5 µM unless noted,-5.04% [at 2.6 µM]
COCC1CN(Cc2cc(C)on2)Cc2c1cnn2CC1CC1 (centres undefined),max activity,at 19.5 µM unless noted,-5.27% [at 10 µM]
COc1ccc(-n2c(C)c([N+](=O)[O-])c3ccc(O)cc32)cc1,max activity,at 19.5 µM unless noted,7.23% [at 1.2 µM]
COc1ccc(S(=O)(=O)N2CCCCN3[C@H](C2)[C@@H](c2ccc(C#CCC(C)C)cc2)[C@@H]3CO)cc1,max activity,at 19.5 µM unless noted,29.4% [at 10 µM]
COCCC(=O)C1Cc2nc(-c3ccccc3)sc2N1CC1CC1 (centres undefined),max activity,at 19.5 µM unless noted,-9.12% [at 0.3 µM]
O=C(C1CCCCC1)N1C[C@@H]2N[C@H](C1)C2c1ccc(-c2ccccc2F)cc1 (some centres undefined),max activity,at 19.5 µM unless noted,13.7% [at 2.6 µM]
C=CCN1C(=O)CC[C@H]2[C@@H]1CCN2S(=O)(=O)CC,max activity,at 19.5 µM unless noted,-17.5% [at 10 µM]
CCCNC(=O)N1C[C@@H]2N[C@H](C1)C2c1ccc(-c2ccc(OC)cc2)cc1 (some centres undefined),max activity,at 19.5 µM unless noted,11.6% [at 21 µM]
Cc1ccc(CN2CC3CN(Cc4cccc(F)c4)CC3C2)s1 (centres undefined),max activity,at 19.5 µM unless noted,-13.6% [at 1.2 µM]
Cc1cnc(N2CCC3(CCN(CC4CC4)C3=O)CC2)nc1,max activity,at 19.5 µM unless noted,-10.4%
COCC#Cc1ccc([C@@H]2[C@@H](CO)N3C(=O)CN(C(=O)c4ccncc4)C[C@@H]23)cc1,max activity,at 19.5 µM unless noted,-8.48% [at 10 µM]
CC(C)[C@H](CO)Nc1nc(Nc2ccc(C(=O)O)c(Cl)c2)c2ncn(C(C)C)c2n1,max activity,at 19.5 µM unless noted,-10.3% [at 10 µM]
O=C(NCc1ccccc1)C1CC2(CO1)CN(C(=O)c1ccc(F)cc1)c1ccccc12 (centres undefined),max activity,at 19.5 µM unless noted,-16.3% [at 10 µM]
O=C1N(CC2CC2)CCC12CCCN(Cc1cncc(Cl)c1)CC2 (centres undefined),max activity,at 19.5 µM unless noted,-16.7% [at 10 µM]
O=C(Nc1ccc(F)cc1)N1CC(=O)N2[C@@H](CO)[C@@H](c3ccc(C4=CCCC4)cc3)[C@@H]2C1,max activity,at 19.5 µM unless noted,14.9%
N#C[C@@H]1N[C@H](CO)[C@H]1c1ccc(-c2cccc(F)c2)cc1,max activity,at 19.5 µM unless noted,13.1%
CS(=O)(=O)N1CCN(C2CCOCC2)CC(C(=O)O)C1 (centres undefined),max activity,at 19.5 µM unless noted,-14.9% [at 5 µM]
CCOc1ccc(-c2nc(CN(c3ccc(OC)cc3)S(=O)(=O)c3cccs3)c(C)o2)cc1,max activity,at 19.5 µM unless noted,18.6% [at 10 µM]
COc1ccc(-c2nc(CN(c3ccccc3OC)S(=O)(=O)c3ccccc3)c(C)o2)cc1,max activity,at 19.5 µM unless noted,-9.94% [at 0.6 µM]
CC(C)Oc1ccc(NC(=O)c2nc3c(n2C(C)C)CCN(C(=O)c2ccccc2)C3)cc1,max activity,at 19.5 µM unless noted,12.7% [at 0.08 µM]
CCOC(=O)c1nn(Cc2ccccc2)c2c1CN(C(=O)CN1CC(c3ccccc3)CC1=O)CC2 (centres undefined),max activity,at 19.5 µM unless noted,-13.6%
O=C(C1CCOCC1)N1CC(=O)N2[C@@H](CO)[C@@H](c3ccc(C#CC4CCCCC4)cc3)[C@@H]2C1,max activity,at 19.5 µM unless noted,14.6%
CC(C)C#Cc1ccc([C@H]2[C@@H](CO)N3C(=O)CN(C(=O)NC4CCCC4)C[C@H]23)cc1,max activity,at 19.5 µM unless noted,-5.62% [at 10 µM]
Cc1nc2ccccc2n1CC(O)Cn1c2ccccc2c2ccccc21 (centres undefined),max activity,at 19.5 µM unless noted,-12.4%
O=C(Cc1cccnc1)N1CC(=O)N2[C@H](CO)[C@H](c3ccc(C#CC4CCCCC4)cc3)[C@H]2C1,max activity,at 19.5 µM unless noted,-8.11% [at 0.3 µM]
CN(C)C(=O)COCc1cncc2c1CCN(c1ccccn1)C2,max activity,at 19.5 µM unless noted,-8.88% and 11.8%
Cc1ccccc1S(=O)(=O)N1CCCCN2[C@H](C1)[C@H](c1ccc(C#CCN(C)C)cc1)[C@@H]2CO,max activity,at 19.5 µM unless noted,20.9% [at 10 µM]
Clc1ccccc1CSc1nc(NC2CCCCC2)c2ccccc2n1,max activity,at 19.5 µM unless noted,12.5%
CS(=O)(=O)N1CC(=O)N2[C@H](CO)[C@@H](c3ccc(Br)cc3)[C@H]2C1,max activity,at 19.5 µM unless noted,4.03%
COc1cccc(-c2ccc(C3[C@H]4CNC[C@@H]3N4C(=O)NC3CCCCC3)cc2)c1 (some centres undefined),max activity,at 19.5 µM unless noted,28.1%
COc1cccc(-c2ccc(C3[C@H]4CNC[C@@H]3N4CC3CCCCC3)cc2)c1 (some centres undefined),max activity,at 19.5 µM unless noted,15.2%
